V-ATPase pH – alters yeast V-ATPase proton transport; S. cerevisiae, pHLuorin cytosolic pH fluorescence; response, % at 10 µM; 350,000 tested, 0.37% active; AID 504577; in the data active means response mostly above about 7.3%, no sharp cut-off; inactive means mostly below about 5.4%; further: actives read high
HSV replic up – HSV replication enhancement; HSV replication augmentation in cells, fold increase; maximum fold increase; 220,000 tested, 0.005% active; in the data active means maximum fold increase above about 1.5; tested in PC3 cells
Wee1 degr inh – blocks degradation of human Wee1 kinase | reporter increase, % at 5 µM | P30291 | 220,000 tested, 1.2% active | HeLa Luc-Wee1K328M stability, luciferase luminescence; 100% = proteasome inhibitor MG132 effect;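 active means activation above the mean of all tested compounds plus 3 SD, set per screening run, cut at about 8.8% in these data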;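 further: cells exposed to compound for 20 h before luminescence read; 0% = DMSO alone and 100% = MG132 at 30 µM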
Target sequence (P30291 whole entry K328M): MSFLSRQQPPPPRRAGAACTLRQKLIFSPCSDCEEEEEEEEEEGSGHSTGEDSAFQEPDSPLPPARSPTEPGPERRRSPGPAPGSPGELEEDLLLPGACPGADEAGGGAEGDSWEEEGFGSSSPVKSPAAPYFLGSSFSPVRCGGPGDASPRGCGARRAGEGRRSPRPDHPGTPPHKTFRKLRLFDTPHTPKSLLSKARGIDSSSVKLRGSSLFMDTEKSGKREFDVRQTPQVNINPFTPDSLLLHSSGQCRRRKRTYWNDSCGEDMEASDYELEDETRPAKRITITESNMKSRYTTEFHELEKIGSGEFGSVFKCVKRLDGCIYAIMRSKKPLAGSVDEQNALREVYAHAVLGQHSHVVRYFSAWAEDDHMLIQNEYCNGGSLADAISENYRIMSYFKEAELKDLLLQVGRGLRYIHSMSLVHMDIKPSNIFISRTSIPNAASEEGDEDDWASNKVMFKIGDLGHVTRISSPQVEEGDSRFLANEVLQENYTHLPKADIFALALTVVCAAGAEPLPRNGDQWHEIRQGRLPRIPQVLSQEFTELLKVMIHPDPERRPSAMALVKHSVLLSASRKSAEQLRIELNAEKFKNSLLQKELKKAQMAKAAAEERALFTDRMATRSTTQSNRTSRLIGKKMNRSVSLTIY
TNF death inh – blocks TNF-alpha induced death of Jurkat FADD-/- cells. Jurkat FADD-/- TNF necroptosis rescue, ATP luminescence, 24 h; 0 = TNF only, 100 = no-TNF cells. activation (protection from cell death), % at 10 µM. 220,000 tested, 0.068% active. AID 463075;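 active means activation, meaning protection from cell death, of at least 50% relative to plate controls; inactive means activation below 50%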;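 further: necroptosis triggered by 40 ng/mL TNF-alpha added together with compound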
zVAD death inh – blocks zVAD induced death of L929 cells | 220,000 tested, 0.38% active | AID 1377 | L929 zVAD necroptosis rescue, ATP luminescence, 24 h; with zVAD 60 µM | viability rescue, % at 10 µM;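 active means activation, scaled between plate controls, above about 75%, limit read from the data; inactive means activation under that limit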;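 further: 0% = zVAD with DMSO and 100% = DMSO alone without zVAD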
VATPase regulator – modulates yeast V-ATPase proton transport; S. cerevisiae pHLuorin cytosolic pH; shares compounds with V-ATPase pH; AID 602197; 980 tested, 2% active; response, % at 10 µM; in the data active means response above about 24%;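 further: plate controls were vehicle wells for no effect and positive control wells for full effect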
* marks the source's active call; other numbers are inactive results; i = inactive; . = no result given. Sampled rows, rich in hits. Any-hit rate of the full collection: about 1.4%.

SMILES | V-ATPase pH | HSV replic up | Wee1 degr inh | TNF death inh | zVAD death inh | VATPase regulator
Cc1ccc(-c2nn3nnnc3c3ccccc23)cc1C | 7.7* | i | 3 | -2 | 0 | -2
C=CCNC(=S)N1CCN(c2cc3c(cc2F)c(=O)c(C(=O)O)cn3CC)CC1 | 3 | . | . | . | . | .
CC(C)[C@H](NC(=O)c1ccccc1F)C(=O)NC1CCCCC1 | -1 | . | . | . | . | .
CCOC(=O)Cn1c(=O)c(-c2ccccc2NCc2ccccc2)nc2ccccc21 | -1 | i | 2 | -2 | 0 | 3
CC(=O)Nc1ccc(CN2CCCC(C(=O)c3cccc(C(F)(F)F)c3)C2)cc1 (stereo not drawn) | 3 | i | 3 | 0 | -2 | .
O=C1NC(=S)S/C1=C\c1coc2ccccc2c1=O | 52* | i | -2 | -1 | 1 | 0
Cc1ccc(S(=O)(=O)N2CCN(C(=O)COC(=O)c3cccnc3Cl)CC2)c(C)c1 | 13* | . | . | . | . | 0
COc1ccc(CC(=O)Nc2ccc(-c3cn4cccc(C)c4n3)cc2)cc1OC | -2 | i | 0 | -2 | -1 | .
CCOC(=O)CSc1nc2ccccc2c(=O)[nH]1 | 10* | i | 0 | 0 | 1 | 0
CN(C)S(=O)(=O)c1cccc(NC(=O)CCNC(=O)Nc2ccccc2)c1 | 9 | . | . | . | . | .
COc1ccc(NC(=O)N(C)C[C@H]2OCc3cnnn3CCCC(=O)N([C@@H](C)CO)C[C@H]2C)cc1 | 2 | . | . | . | . | .
Cc1cn([C@H]2C[C@H](O)[C@@H](CNCC3=Cc4cc(O)ccc4OC3)O2)c(=O)[nH]c1=O | 1 | . | . | . | . | .
Cc1ccc(NC(=O)c2ccc3c(c2)S(=O)(=O)c2ccccc2C3=O)cc1S(=O)(=O)N1CCOCC1 | -2 | i | 1 | -2 | 1 | .
CCc1ccc(Cn2nnc(C(=O)Nc3ccc(OC)cc3OC)c2N)cc1 | 12* | i | 0 | 0 | 5 | 4
CC1(C)CC(=O)C(C2=NC3(CCCCCC3)Cc3ccccc32)=C(O)C1 | 1 | i | 1 | 7 | 0 | .
Cc1cc(=S)[nH]c(=S)[nH]1 | -1 | i | -1 | 1 | 0 | .
CN(CCc1ccccc1)C(=O)c1ccc(NC(=O)Cc2ccc(NC(=O)C3CCN(C(=O)C4CCC4)CC3)cc2)cc1 | -2 | . | . | . | . | .
CC(=O)Nc1cccc(C(=O)OCC(=O)NC(=O)NC2CCCC2)c1 | -1 | . | . | . | . | .
Cc1nn(C)c(C)c1NC(=O)COc1ccc(Cl)cc1Br | 0 | . | . | . | . | .
COC(=O)c1cc(Br)c(=O)n(-c2ccccn2)c1 | 7 | i | 0 | 0 | 1 | .
Cc1c(O)ccc(-c2[nH]ncc2-c2nc3ccccc3s2)c1O | 5 | i | -2 | -5 | 3 | .
CC(=O)c1cc2ccc(O)cc2oc1=O | -5 | i | 4 | 2 | 0 | .
C=CCn1c(SCC(=O)Nc2c(C)n(C)n(-c3ccccc3)c2=O)nc2scc(-c3ccccc3)c2c1=O | 13* | i | -1 | -4 | -1 | 1
CCNc1nc(OC)nc(Oc2ccc(C(=O)OC)cc2)n1 | 0 | i | 0 | 0 | 0 | .
Cc1ccc(NC(=O)NCc2ccccn2)cc1Cl | 0 | . | . | . | . | .
SMILES | V-ATPase pH | HSV replic up | Wee1 degr inh | TNF death inh | zVAD death inh | VATPase regulator
Cc1cc(Br)ccc1NC(=O)CN(C)C(=O)C1CCN(C(=O)c2ccc(F)cc2)CC1 | 12* | . | . | . | . | 1
CN(C)S(=O)(=O)c1ccc(C(=O)NCC(=O)Nc2ccc(F)c(F)c2)cc1 | 7.0* | . | . | . | . | 1
CC(=O)c1nn(-c2cccc(C)c2)cc1C(=O)c1cccc(Br)c1 | 5.5* | . | . | . | . | 1
CC(=O)c1ccc(NC(=O)CN2C(=O)COc3ccc(S(=O)(=O)N4CCCC4)cc32)cc1 | -1 | . | . | . | . | .
CCCN(CCC)CC(O)COc1ccc2c(c1)OCO2 (stereo not drawn) | 8.9* | i | -3 | 2 | 2 | -4
O=[N+]([O-])c1ccc(CS(=O)c2ccccc2)cc1 (stereo not drawn) | -3 | . | . | . | . | .
Cc1sc(-c2ccccn2)nc1OC(=O)c1ccc(F)cc1F | 11* | i | -2 | 1 | -1 | 1
Cc1nc(SCC(=O)NC(=O)NC(C)C)nc(C)c1C | 2 | i | 1 | 16 | -1 | .
CCN(CC(=O)NCc1cccs1)C(=O)COc1ccc(C(N)=O)cc1 | -1 | . | . | . | . | .
Cc1c(C)c2ccc(OC(C)C(=O)NCCc3c[nH]c4ccccc34)cc2oc1=O (stereo not drawn) | -3 | . | . | . | . | .
O=C(Nc1ccccc1OC(F)F)c1ccccc1 | 11* | i | -1 | -2 | 0 | 3
CC(=O)Nc1ccc(NC(=O)C(C)OC(=O)CNC(=O)c2cccs2)cc1 (stereo not drawn) | -1 | . | . | . | . | .
CC1Nc2nc(NC(=O)C(C)(C)C)[nH]c(=O)c2N(C)C1C (stereo not drawn) | 12* | i | 2 | 0 | 1 | -1
CCN(CC(=O)Nc1ccc(NC(C)=O)cc1)C(=O)c1cc(C)on1 | 10* | . | . | . | . | 1
O=C(Oc1ccccc1N1C(=O)C2CCCCC2C1=O)c1ccccc1 (stereo not drawn) | -7 | . | 3 | -1 | 1 | .
COc1cc(NC(=O)C2CCCN2S(=O)(=O)c2ccc3c(c2)CC(C)N3C(C)=O)cc(OC)c1 (stereo not drawn) | 8.5* | . | . | . | . | 0
CCOCCCNC(=O)c1cc(Sc2ccc(C)cc2)nc2ccccc12 | 6 | i | -1 | 2 | 1 | .
CNCC(O)COc1ccccc1 (stereo not drawn) | 4 | i | -1 | 0 | 0 | .
COc1ccc(NS(=O)(=O)c2ccc(C)c(C(=O)NCC(c3ccco3)N3CCCCC3)c2)cc1 (stereo not drawn) | 9.9* | . | . | . | . | -2
O=C(CCl)NN1C(=O)NC(c2ccccc2)(c2ccccc2)C1=O | 12* | . | . | . | . | 1
O=C(NCCC1=CCCCC1)C1CCCN(S(=O)(=O)c2cccc3cccnc23)C1 (stereo not drawn) | 7.3* | i | -2 | -1 | 1 | 0
Cc1cccc(C(=O)N(NC(=O)Oc2ccccc2)C(C)(C)C)c1 | 6.9* | i | -3 | 2 | 2 | -4
O=C(Nc1ccccc1OC(=O)c1ccccc1)c1ccccc1 | 15* | . | . | . | . | 4
CCc1sc(C(=O)NCc2ccco2)cc1C | 12* | . | . | . | . | 2
CCCCOc1ccc(OCCNC(=O)C2CCCN2C(=O)Nc2ccccc2)cc1 (stereo not drawn) | 1 | . | . | . | . | .
COC(=O)c1nnn(-c2ccsc2C(=O)OC)c1C(=O)OC | 1 | i | -2 | 0 | 1 | .
CCOC(=O)Cc1csc(NC(=O)COc2ccccc2)n1 | 11* | i | -4 | 0 | 0 | 0
O=C(/C=C/c1ccc(Cl)c([N+](=O)[O-])c1)Nc1cccc(NC(=O)c2ccco2)c1 | 8.8* | i | 1 | 0 | 1 | -2
Cc1oc(C(C)(C)C)cc1C(=O)Nc1cccc(/C=C\C(=O)O)c1 | 14* | i | 1 | 3 | 1 | -4
Cc1cccn2c(=O)c(/C=C(\C#N)C(=O)NC3CCS(=O)(=O)C3)c(N3CCC(C)CC3)nc12 (stereo not drawn) | 15* | i | 2 | 0 | 0 | -1

Screens as filed in PubChem.
